In PubChem BioAssay (EPA / NIEHS) one finds outcome and AC50 data, which are given here for eight molecules.

As usually defined, the AC50 is the concentration giving half of the maximal activity seen.

The target of test [1] is frog Thyroid hormone Receptor alpha (TRa), thra-a (gene 397942) (UniProt P15204). Description: ATG_frTRa_XSP1: Attagene TRANS-FACTORIAL Multi-Species (XSP1) HepG2 Assay for frog Thyroid hormone Receptor alpha (TRa) (AID 2283804). In short, it runs like this: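 HepG2 cells transiently transfected with frog TRa-GAL4 chimeric reporter units, dosed 24 hr with 3 nM 6-alpha-fluorotestosterone present; reporter mRNA quantified by RT-PCR, fluorescent labelling and capillary electrophoresis, gain of signal versus DMSO.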

In test [2] the target is human Thyroid hormone Receptor alpha (TRa), THRA (gene 7067) (UniProt P10827). In words: ATG_hTRa_XSP1: Attagene TRANS-FACTORIAL Multi-Species (XSP1) HepG2 Assay for human Thyroid hormone Receptor alpha (TRa) (AID 2283805). A digest of the protocol: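 HepG2 cells transiently transfected with GAL4-UAS reporter units expressing chimeric NR-Gal4 proteins, dosed 24 hours with 3 nM 6-alpha-fluorotestosterone present. Reporter mRNA measured by RT-PCR and capillary electrophoresis; gain of signal fitted versus DMSO.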

In test [3] the test system is turtle Thyroid Hormone Receptor, alpha (TRa), gene 101949057. Description: ATG_trTRa_XSP1: Attagene TRANS-FACTORIAL Multi-Species (XSP1) HepG2 Assay for turtle Thyroid Hormone Receptor, alpha (TRa) (AID 2283806). In short, it runs like this:
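HepG2 cells transiently transfected with GAL4-UAS reporter units and chimeric receptor-Gal4 constructs, with 3 nM 6-alpha-fluorotestosterone present. Reporter mRNA was quantified 24 h after dosing by RT-PCR, 6-FAM labelling and capillary electrophoresis; gain of signal versus DMSO.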

Test [4] concerns the target zebrafish Thyroid Hormone Receptor alpha (TRa), thraa (gene 30670) (UniProt Q98867). In words: ATG_zfTRa_XSP1: Attagene TRANS-FACTORIAL Multi-Species (XSP1) HepG2 Assay for zebrafish Thyroid Hormone Receptor alpha (TRa) (AID 2283807). In short, it runs like this:
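HepG2 cells transiently transfected with GAL4-UAS reporter units including a zebrafish TRa–Gal4 chimera, dosed 24 h with 3 nM 6-alpha-fluorotestosterone present. Reporter mRNA quantified by RT-PCR and capillary electrophoresis; gain versus DMSO.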

Test [5] addresses human Thyroid hormone Receptor beta (TRb), THRB (gene 7068) (UniProt P10828). Description: ATG_hTRb_XSP1: Attagene TRANS-FACTORIAL Multi-Species (XSP1) HepG2 Assay for human Thyroid hormone Receptor beta (TRb) (AID 2283808). In short, it runs like this: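 HepG2 cells transiently transfected with reporter units driving GAL4-UAS reporters for chimeric NR-Gal4 proteins; 24 h chemical exposure with 3 nM 6-alpha-fluorotestosterone present. Reporter mRNA quantified by RT-PCR and capillary electrophoresis, gain of signal versus DMSO.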

For test [6], the target named is zebrafish Thyroid Hormone Receptor beta (TRb), thrb (gene 30607) (UniProt Q9PVE4). Description: ATG_zfTRb_XSP1: Attagene TRANS-FACTORIAL Multi-Species (XSP1) HepG2 Assay for zebrafish Thyroid Hormone Receptor beta (TRb) (AID 2283809). A digest of the protocol: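 HepG2 cells transiently transfected with multiplexed GAL4-UAS reporter units expressing chimeric zebrafish TRb–Gal4. Dosed 24 h with 3 nM 6-alpha-fluorotestosterone present; reporter mRNA measured by RT-PCR, HpaI digestion and capillary electrophoresis; gain of signal versus DMSO.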

Test [7] is described as follows: ATG_M_06_XSP2: Attagene TRANS-FACTORIAL Multi-Species (XSP2) HepG2 Assay for M06 Transcription Factor (Internal Marker) (AID 2283811).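 Further: hits are increases in signal above the DMSO baseline.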 A digest of the protocol: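 HepG2 cells transiently transfected with GAL4-UAS multi-reporter constructs, dosed 24 h with 3 nM 6-alpha-fluorotestosterone plus 1.5 nM norgestrel present to stimulate androgen receptor. Reporter mRNA quantified by RT-PCR, 6-FAM labelling, HpaI digestion and capillary electrophoresis; gain-of-signal fitted versus DMSO baseline.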

Test [8] relates to turtle Estrogen Receptor (ERa), gene 101933533. Description: ATG_trERa_XSP2: Attagene TRANS-FACTORIAL Multi-Species (XSP2) HepG2 Assay for turtle Estrogen Receptor (ERa) (AID 2283812).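 Further: human HepG2 liver cells transiently expressing turtle ERa-Gal4 chimeric receptor; actives raise reporter signal above DMSO so AC50 reflects agonist activity.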 In short, it runs like this:
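HepG2 cells transiently transfected with GAL4-UAS reporter units expressing turtle ERa-Gal4 chimera. Reporter mRNA measured after 24 h dosing by RT-PCR, fluorescent labelling and capillary electrophoresis; gain of signal fitted versus DMSO.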

Test [9] concerns the target Estrogen receptor beta (Homo sapiens) (UniProt Q92731). In words: ATG_hERb_XSP2: Attagene TRANS-FACTORIAL Multi-Species (XSP2) HepG2 Assay for human Estrogen Receptor (ERb) (AID 2283813).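 Further: actives raise reporter mRNA above DMSO so AC50 reflects agonist induction.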 A digest of the protocol:
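HepG2 cells transiently transfected with GAL4-UAS reporter units and chimeric human ERb-Gal4, 24 h exposure. Reporter mRNA quantified by RT-PCR with FAM labelling, HpaI digestion and capillary electrophoresis; gain of signal versus DMSO.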

Test [10] concerns the target chicken Estrogen Receptor (ERa), ESR1 (gene 396099) (UniProt P06212). Description: ATG_chERa_XSP2: Attagene TRANS-FACTORIAL Multi-Species (XSP2) HepG2 Assay for chicken Estrogen Receptor (ERa) (AID 2283817).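 Further: actives raise reporter signal above DMSO so AC50 reflects ER activation.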 In short, it runs like this:
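HepG2 cells transiently transfected with multiplexed GAL4-UAS reporter units expressing chimeric chicken ERa-Gal4; 24 h compound exposure. Reporter mRNA measured by RT-PCR with 6-FAM labelling, HpaI digestion and capillary electrophoresis; gain-of-signal fitted versus DMSO.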

Test [11] relates to zebrafish Estrogen Receptor (ER2a), gene 317734. Description: ATG_zfER2a_XSP2: Attagene TRANS-FACTORIAL Multi-Species (XSP2) HepG2 Assay for zebrafish Estrogen Receptor (ER2a) (AID 2283818).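 Further: hits raise reporter mRNA so AC50 reflects activation of zebrafish ER2a.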 A digest of the protocol:
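HepG2 cells transiently transfected with GAL4-UAS reporter units and chimeric zebrafish ER2a-Gal4, exposed 24 h; medium contains 3 nM 6-alpha-fluorotestosterone and 1.5 nM norgestrel. Reporter mRNA quantified by RT-PCR, HpaI digestion, capillary electrophoresis; gain versus DMSO.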

For test [12], the system named is frog Estrogen Receptor (ER), gene 398734. Description: ATG_frER1_XSP2: Attagene TRANS-FACTORIAL Multi-Species (XSP2) HepG2 Assay for frog Estrogen Receptor (ER) (AID 2283821).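 Further: hits raise reporter mRNA above DMSO baseline so potency means agonist or activator.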 A digest of the protocol:
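HepG2, transient MRTU transfection, chimeric NR-GAL4/UAS reporters; 24 h compound exposure, 24-well. Readout: reporter mRNA via RT-PCR + capillary electrophoresis, fluorescence. Positive fit vs DMSO baseline.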

Test [13] relates to zebrafish Estrogen Receptor (ER2b), gene 317733. Description: ATG_zfER2b_XSP2: Attagene TRANS-FACTORIAL Multi-Species (XSP2) HepG2 Assay for zebrafish Estrogen Receptor (ER2b) (AID 2283823).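 Further: fitted upward as reporter gain over DMSO so potency reflects activation.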 In short, it runs like this:
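Transcriptional induction measured as reporter mRNA (RT-PCR, fluorescent capillary electrophoresis) in transiently transfected HepG2 cells after 24 h dosing; DMSO served as negative control and baseline.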

Test [14] is described as follows: ATG_M_32_XSP2: Attagene TRANS-FACTORIAL Multi-Species (XSP2) HepG2 Assay for M19 Transcription Factor (Internal Marker) (AID 2283826). A digest of the protocol:
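An internal background marker among multiplexed transfected reporters in HepG2 liver cells was measured 24 h after dosing. Androgen receptor stimulation came from 3 nM 6-alpha-fluorotestosterone and 1.5 nM norgestrel.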

Test [15] deals with GAL4 Transcription Factor (Internal Marker), GAL4 (gene 855828) (UniProt P04386). Description: ATG_GAL4_XSP2: Attagene TRANS-FACTORIAL Multi-Species (XSP2) HepG2 Assay for GAL4 Transcription Factor (Internal Marker) (AID 2283814).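 Further: GAL4 reporter mRNA background control in MRTU transfected cells not a receptor target.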 A digest of the protocol: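 HepG2 cells transiently transfected with GAL4-UAS reporter units, stimulated with 3 nM 6-alpha-fluorotestosterone plus 1.5 nM norgestrel, dosed 24 h. Reporter mRNA by RT-PCR/capillary electrophoresis; gain-of-signal fit versus DMSO, background control.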

In test [16] the test system is turtle Androgen Receptor (AR), gene 101947425. In words: ATG_trAR_XSP2: Attagene TRANS-FACTORIAL Multi-Species (XSP2) HepG2 Assay for turtle Androgen Receptor (AR) (AID 2283815).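 On AC50: potency for gain of reporter signal meaning activation above DMSO baseline.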 In short, it runs like this: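 HepG2 cells transiently transfected with GAL4-UAS reporter units for chimeric NR-Gal4 receptors; 24 h dosing in presence of 3 nM 6-alpha-fluorotestosterone and 1.5 nM norgestrel. Reporter mRNA by RT-PCR and capillary electrophoresis, gain of signal versus DMSO.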

Test [17] concerns chicken Androgen Receptor (AR), gene 422165. Description: ATG_chAR_XSP2: Attagene TRANS-FACTORIAL Multi-Species (XSP2) HepG2 Assay for chicken Androgen Receptor (AR) (AID 2283819).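 Further: hits raise reporter mRNA above DMSO so potency is for activation.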 A digest of the protocol: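 HepG2 cells transiently transfected with chicken AR–GAL4 chimeric reporter constructs, stimulated with 3 nM 6-alpha-fluorotestosterone plus 1.5 nM norgestrel, dosed 24 h. Reporter mRNA quantified by RT-PCR and capillary electrophoresis; gain of signal fitted versus DMSO.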

Test [18] deals with frog Androgen Receptor (AR), gene 399456. Description: ATG_frAR_XSP2: Attagene TRANS-FACTORIAL Multi-Species (XSP2) HepG2 Assay for frog Androgen Receptor (AR) (AID 2283824).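 Further: actives raise reporter signal above DMSO so AC50 reflects agonist-like induction.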 In short, it runs like this: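 HepG2 cells transiently transfected with GAL4-UAS reporter units and frog (Xenopus laevis) AR-Gal4 chimera; reporter mRNA measured 24 h after dosing by RT-PCR and capillary electrophoresis. Gain of signal fitted relative to DMSO baseline.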

Test [19] can be described thus: ATG_M_19_XSP2: Attagene TRANS-FACTORIAL Multi-Species (XSP2) HepG2 Assay for M32 Transcription Factor (Internal Marker) (AID 2283822). A digest of the protocol:
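Internal background marker in a multi-species nuclear receptor TRANS panel: transfected HepG2 cells exposed 24 h, with 3 nM 6-alpha-fluorotestosterone and 1.5 nM norgestrel present. Readout is RT-PCR of reporter transcripts resolved by capillary electrophoresis, gain-of-signal versus DMSO.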

Inconclusive results are not listed. Active and inactive are the calls of the source. How the source made its calls: active means hit-call score of the fitted dose curve at least 0.9, where 1 is the maximum; inconclusive means response in the unintended direction; inactive means score below 0.9.

Chain of zebrafish Thyroid Hormone Receptor alpha (TRa), thraa (gene 30670) (Q98867 whole entry, looked up, the tested form may be a part): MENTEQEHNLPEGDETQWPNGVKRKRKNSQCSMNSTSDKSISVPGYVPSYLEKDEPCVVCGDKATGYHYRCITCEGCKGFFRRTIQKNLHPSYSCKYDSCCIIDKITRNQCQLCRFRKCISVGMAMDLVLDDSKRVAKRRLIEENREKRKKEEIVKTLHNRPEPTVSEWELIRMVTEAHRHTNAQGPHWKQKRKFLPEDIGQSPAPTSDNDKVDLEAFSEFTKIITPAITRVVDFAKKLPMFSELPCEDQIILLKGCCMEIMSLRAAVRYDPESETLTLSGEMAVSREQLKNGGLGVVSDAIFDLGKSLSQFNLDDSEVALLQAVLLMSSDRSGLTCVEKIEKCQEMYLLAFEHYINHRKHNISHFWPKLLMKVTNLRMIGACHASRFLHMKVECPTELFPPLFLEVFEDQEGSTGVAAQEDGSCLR
Chain of human Thyroid hormone Receptor alpha (TRa), THRA (gene 7067) (P10827 whole entry, looked up, the tested form may be a part): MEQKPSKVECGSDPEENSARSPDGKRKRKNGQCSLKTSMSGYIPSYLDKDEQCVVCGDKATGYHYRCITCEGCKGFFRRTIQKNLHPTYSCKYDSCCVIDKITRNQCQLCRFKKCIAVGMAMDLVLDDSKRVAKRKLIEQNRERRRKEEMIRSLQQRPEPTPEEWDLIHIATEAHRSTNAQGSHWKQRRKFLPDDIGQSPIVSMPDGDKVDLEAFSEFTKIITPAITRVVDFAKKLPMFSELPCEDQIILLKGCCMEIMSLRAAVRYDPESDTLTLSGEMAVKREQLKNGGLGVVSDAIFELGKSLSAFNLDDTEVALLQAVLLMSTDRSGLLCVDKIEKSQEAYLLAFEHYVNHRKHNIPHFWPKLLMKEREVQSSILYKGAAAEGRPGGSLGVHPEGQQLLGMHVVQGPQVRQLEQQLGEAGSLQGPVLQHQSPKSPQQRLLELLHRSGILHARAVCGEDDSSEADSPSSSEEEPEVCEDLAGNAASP
Chain of GAL4 Transcription Factor (Internal Marker), GAL4 (gene 855828) (P04386 whole entry, looked up, the tested form may be a part): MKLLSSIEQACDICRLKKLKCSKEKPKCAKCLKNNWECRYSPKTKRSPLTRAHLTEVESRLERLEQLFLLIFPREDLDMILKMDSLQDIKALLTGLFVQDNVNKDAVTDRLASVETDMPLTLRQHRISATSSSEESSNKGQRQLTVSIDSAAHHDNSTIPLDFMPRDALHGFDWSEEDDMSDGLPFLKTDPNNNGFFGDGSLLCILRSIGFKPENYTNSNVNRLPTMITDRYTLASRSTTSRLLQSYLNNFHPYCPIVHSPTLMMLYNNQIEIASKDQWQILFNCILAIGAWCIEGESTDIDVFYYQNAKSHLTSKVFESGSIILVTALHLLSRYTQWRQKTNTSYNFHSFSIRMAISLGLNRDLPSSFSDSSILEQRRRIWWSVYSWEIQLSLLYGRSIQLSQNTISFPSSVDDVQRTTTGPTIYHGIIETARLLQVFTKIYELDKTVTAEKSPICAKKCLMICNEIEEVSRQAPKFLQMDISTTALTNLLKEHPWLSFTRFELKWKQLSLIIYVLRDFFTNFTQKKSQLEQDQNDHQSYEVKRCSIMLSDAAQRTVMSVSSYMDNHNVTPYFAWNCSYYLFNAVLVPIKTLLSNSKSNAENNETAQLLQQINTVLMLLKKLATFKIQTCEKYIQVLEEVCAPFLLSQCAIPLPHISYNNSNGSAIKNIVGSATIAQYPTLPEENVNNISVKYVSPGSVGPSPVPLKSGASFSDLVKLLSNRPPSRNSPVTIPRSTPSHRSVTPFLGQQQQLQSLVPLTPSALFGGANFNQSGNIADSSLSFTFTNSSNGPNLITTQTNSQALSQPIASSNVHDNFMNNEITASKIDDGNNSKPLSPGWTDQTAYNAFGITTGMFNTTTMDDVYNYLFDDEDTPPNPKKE
Chain of chicken Estrogen Receptor (ERa), ESR1 (gene 396099) (P06212 whole entry, looked up, the tested form may be a part): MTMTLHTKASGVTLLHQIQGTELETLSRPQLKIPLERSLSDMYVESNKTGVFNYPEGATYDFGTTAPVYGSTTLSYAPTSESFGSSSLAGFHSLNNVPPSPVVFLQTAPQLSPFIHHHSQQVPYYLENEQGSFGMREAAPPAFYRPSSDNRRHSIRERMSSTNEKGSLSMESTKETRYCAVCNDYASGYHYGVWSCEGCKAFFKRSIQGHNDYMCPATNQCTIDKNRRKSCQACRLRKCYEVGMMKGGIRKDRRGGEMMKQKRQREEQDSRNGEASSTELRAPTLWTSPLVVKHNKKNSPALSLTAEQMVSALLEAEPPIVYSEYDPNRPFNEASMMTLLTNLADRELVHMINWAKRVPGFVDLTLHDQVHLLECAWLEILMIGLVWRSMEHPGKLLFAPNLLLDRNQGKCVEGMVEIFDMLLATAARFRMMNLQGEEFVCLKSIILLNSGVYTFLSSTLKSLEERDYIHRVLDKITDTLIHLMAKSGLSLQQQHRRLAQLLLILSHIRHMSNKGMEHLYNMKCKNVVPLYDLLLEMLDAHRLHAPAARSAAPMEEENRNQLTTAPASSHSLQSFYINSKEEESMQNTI
Chain of human Thyroid hormone Receptor beta (TRb), THRB (gene 7068) (P10828 whole entry, looked up, the tested form may be a part): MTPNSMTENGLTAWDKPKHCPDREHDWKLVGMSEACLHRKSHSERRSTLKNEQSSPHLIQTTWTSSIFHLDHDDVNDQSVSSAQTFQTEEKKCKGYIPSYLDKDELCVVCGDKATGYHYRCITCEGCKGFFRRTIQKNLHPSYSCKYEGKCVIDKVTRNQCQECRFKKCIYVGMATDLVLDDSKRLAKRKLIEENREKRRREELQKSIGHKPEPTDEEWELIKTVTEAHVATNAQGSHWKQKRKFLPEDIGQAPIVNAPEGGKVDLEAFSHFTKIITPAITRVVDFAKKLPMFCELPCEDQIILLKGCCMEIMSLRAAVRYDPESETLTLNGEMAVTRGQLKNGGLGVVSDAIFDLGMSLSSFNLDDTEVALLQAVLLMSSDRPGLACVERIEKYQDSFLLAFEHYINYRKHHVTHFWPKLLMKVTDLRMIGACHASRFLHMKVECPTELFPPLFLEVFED
Chain of Estrogen receptor beta (Homo sapiens) (Q92731 whole entry, looked up, the tested form may be a part): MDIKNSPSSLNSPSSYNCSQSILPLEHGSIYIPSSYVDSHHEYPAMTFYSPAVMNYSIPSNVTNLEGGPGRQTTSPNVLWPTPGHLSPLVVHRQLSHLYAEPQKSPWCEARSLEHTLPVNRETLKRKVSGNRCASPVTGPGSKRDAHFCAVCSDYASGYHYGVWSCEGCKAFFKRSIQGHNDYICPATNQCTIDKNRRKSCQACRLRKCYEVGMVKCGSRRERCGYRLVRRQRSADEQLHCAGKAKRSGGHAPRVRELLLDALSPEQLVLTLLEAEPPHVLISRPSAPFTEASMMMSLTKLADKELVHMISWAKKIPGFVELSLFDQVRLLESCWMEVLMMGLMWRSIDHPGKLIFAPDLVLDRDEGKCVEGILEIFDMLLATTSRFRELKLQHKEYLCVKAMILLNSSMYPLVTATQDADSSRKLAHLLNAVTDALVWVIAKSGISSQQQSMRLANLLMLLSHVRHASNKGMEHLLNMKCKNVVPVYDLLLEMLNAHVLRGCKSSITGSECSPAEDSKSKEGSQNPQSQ
Chain of frog Thyroid hormone Receptor alpha (TRa), thra-a (gene 397942) (P15204 whole entry, looked up, the tested form may be a part): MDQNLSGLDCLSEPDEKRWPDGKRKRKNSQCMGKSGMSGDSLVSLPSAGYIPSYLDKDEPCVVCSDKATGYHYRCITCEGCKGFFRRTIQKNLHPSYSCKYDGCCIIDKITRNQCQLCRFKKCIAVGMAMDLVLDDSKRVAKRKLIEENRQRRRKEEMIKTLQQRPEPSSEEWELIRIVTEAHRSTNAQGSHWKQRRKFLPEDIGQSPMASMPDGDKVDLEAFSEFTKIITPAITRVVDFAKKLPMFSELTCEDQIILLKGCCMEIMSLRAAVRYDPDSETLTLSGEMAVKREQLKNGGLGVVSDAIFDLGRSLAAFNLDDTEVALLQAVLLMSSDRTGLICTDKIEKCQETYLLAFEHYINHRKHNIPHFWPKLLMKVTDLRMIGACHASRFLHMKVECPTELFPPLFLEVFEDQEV
Chain of zebrafish Thyroid Hormone Receptor beta (TRb), thrb (gene 30607) (Q9PVE4 whole entry, looked up, the tested form may be a part): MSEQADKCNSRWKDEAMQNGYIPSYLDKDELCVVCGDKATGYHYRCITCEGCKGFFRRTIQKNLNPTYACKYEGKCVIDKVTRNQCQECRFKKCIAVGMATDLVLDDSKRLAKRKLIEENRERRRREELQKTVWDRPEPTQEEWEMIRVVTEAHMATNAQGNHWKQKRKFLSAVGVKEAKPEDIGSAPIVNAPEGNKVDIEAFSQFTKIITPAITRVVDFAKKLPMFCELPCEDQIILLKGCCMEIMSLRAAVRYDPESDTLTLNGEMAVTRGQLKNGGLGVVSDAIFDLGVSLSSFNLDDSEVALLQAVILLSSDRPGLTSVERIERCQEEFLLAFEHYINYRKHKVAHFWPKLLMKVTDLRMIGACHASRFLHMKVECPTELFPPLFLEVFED

As for `C=CC1(C)OC(=O)N(c2cc(Cl)cc(Cl)c2)C1=O` (centres undefined), the molecule was classed as inactive in [1], in test [2], in [4], in test [7], in test [8] and in [9]. Moreover, the result in test [10], in test [11], in [12] and in [14] was inactive. Further, the AC50 in test [3] is 134 µM (active); in test [5], 67.6 µM (active); in test [6] it was 51.6 µM (active); in test [13], 142 µM (active).
Consider `CC(C)(C)c1ccc(CSc2cnn(C(C)(C)C)c(=O)c2Cl)cc1`, for which the AC50 in test [1] was 0.148 µM (active). The result in [3], in [4], in [6], in test [7], in test [8] and in test [9] was inactive. In addition, the call in [15], in test [16], in [10], in test [11], in test [17] and in test [12] was inactive. The result in test [13], in [18] and in test [14] was inactive.
Turning to `CCCCNC(=O)OCC#CI`, the outcome in test [1], in test [2], in test [3], in test [5], in [7] and in test [9] was inactive. In addition, the outcome in test [12] and in [14] was inactive. Besides, the concentration at half-maximal activity (AC50) in test [13] was 26.2 µM (active).
As to `C#CCOS(=O)OC1CCCCC1Oc1ccc(C(C)(C)C)cc1` (centres undefined), the result in test [2], in test [3], in [5], in [6], in test [7] and in test [8] was inactive. In addition, the result in [15], in test [16], in test [10] and in [14] was inactive. The AC50 in test [11] was 16.1 µM (active); in test [17] it was 4.55 µM (active); in test [13] it was 100 µM (active).
With `CCCCC(CC)COC(=O)c1ccccc1C(=O)OCC(CC)CCCC` (centres undefined), the outcome in [1], in test [4], in test [7] and in [12] was inactive. Moreover, the concentration at half-maximal activity (AC50) is 46.3 µM (active) in [2]; 47.8 µM (active) in [3]; 100 µM (active) in [5]; 100 µM (active) in [6]; 8.7 µM (active) in test [13].
For the molecule `COP(=S)(OC)Oc1nc(Cl)c(Cl)cc1Cl`, the outcome in test [3], in test [6], in test [7], in [9] and in test [11] was inactive. Also, the AC50 in test [8] is 55.8 µM (active); in [16] it was 17.5 µM (active); in test [10] it was 35.3 µM (active); in [17], 22.9 µM (active); in test [12], 43 µM (active); in [13] it was 87.2 µM (active). In addition, in test [18], the AC50 was 29.7 µM (active).
For the molecule `CON(C)C(=O)Nc1ccc(Cl)c(Cl)c1`, the call in test [1], in test [2], in [3], in test [4], in test [6] and in test [15] was inactive. In addition, the molecule was classed as inactive in test [10], in test [11], in test [12], in test [19] and in test [13].
Take `CCCC1COC(Cn2cncn2)(c2ccc(Cl)cc2Cl)O1` (centres undefined): the call in test [1], in test [3], in [4], in [7], in test [15] and in test [14] was inactive. In addition, the concentration at half-maximal activity (AC50) in [8] was 64.2 µM (active); in [10], 3.88 µM (active); in test [12], 167 µM (active); in [13], 39.5 µM (active).
